Source: the supplement of paper PMC7411054
Structures can show the parent of a compound that is named as a salt.

Legend:
Assay in all cases: lowest phenotypically active concentration; higher = less potent
Details in all cases: treatment time: 24 h
A549-CANX-COX4 = tested on: A549-CANX-COX4
Procedure, shortened: (§1)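 Each of fifteen gene-edited A549, HepG2 and WPMY1 reporter lines, marked with BFP for segmentation and GFP and RFP/FusionRed, was treated in four wells at 0.3, 1, 3 or 9 µM for 24 h prior to live imaging. Normalisation of per-well live-cell features used solvent control wells. Deviation needed ≥3 of 4 wells beyond the 95th percentile of control Euclidean distances, and reproducibility needed a median replicate Pearson correlation above the 95th percentile of non-replicates. Both were required for phenotypic activity.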

A549-TP53BP1-CLTA = tested on: A549-TP53BP1-CLTA
Procedure, shortened: as §1

HepG2-CANX-COX4 = tested on: HepG2-CANX-COX4
Procedure, shortened: as §1

HepG2-GM130-SQSTM1 = tested on: HepG2-GM130-SQSTM1
Procedure, shortened: as §1

HepG2-TUBA1B-RELA = tested on: HepG2-TUBA1B-RELA
Procedure, shortened: as §1

WPMY1-ACTB-RAB5A = tested on: WPMY1-ACTB-RAB5A
Procedure, shortened: as §1

WPMY1-CANX-COX4 = tested on: WPMY1-CANX-COX4
Procedure, shortened: as §1

WPMY1-GM130-SQSTM1 = tested on: WPMY1-GM130-SQSTM1
Procedure, shortened: as §1

WPMY1-TP53BP1-CLTA = tested on: WPMY1-TP53BP1-CLTA
Procedure, shortened: as §1

WPMY1-TUBA1B-RELA = tested on: WPMY1-TUBA1B-RELA
Procedure, shortened: as §1

SMILES	lowest phenotypically active concentration (A549-CANX-COX4) [µM]	lowest phenotypically active concentration (A549-TP53BP1-CLTA) [µM]	lowest phenotypically active concentration (HepG2-CANX-COX4) [µM]	lowest phenotypically active concentration (HepG2-GM130-SQSTM1) [µM]	lowest phenotypically active concentration (HepG2-TUBA1B-RELA) [µM]	lowest phenotypically active concentration (WPMY1-ACTB-RAB5A) [µM]	lowest phenotypically active concentration (WPMY1-CANX-COX4) [µM]	lowest phenotypically active concentration (WPMY1-GM130-SQSTM1) [µM]	lowest phenotypically active concentration (WPMY1-TP53BP1-CLTA) [µM]	lowest phenotypically active concentration (WPMY1-TUBA1B-RELA) [µM]
CC(C)n1c(/C=C/[C@@H](O)C[C@@H](O)CC(=O)O)c(-c2ccc(F)cc2)c2ccccc21 [fluvastatin]	9	9	3	1	3	1	3	1	9	3
Cc1cc2c(F)c(Oc3ncnn4cc(OC[C@@H](C)OC(=O)[C@H](C)N)c(C)c34)ccc2[nH]1 [brivanib-alaninate]	9	9	3	9	9	3	3	3	3	3
COc1cc2c(cc1NS(=O)(=O)c1ccc(Br)cc1C)n(C)c(=O)n2C	9	9	3	9	3	–	–	–	–	–
CCn1c(=O)n([C@H]2CCCN(c3nccc(-c4cc5ccccc5o4)n3)C2)c2ccccc21	3	9	–	–	–	–	3	–	–	–
CC(C)c1cnn2c(NCc3ccccc3)cc(NCCCCCCN)nc12 [BS 181 dihydrochloride]	9	9	–	–	–	–	9	–	9	9
C[C@@H]1C[C@H]2[C@@H]3CCC4=CC(=O)C=C[C@]4(C)[C@@]3(Cl)[C@@H](O)C[C@]2(C)[C@@]1(OC(=O)c1ccco1)C(=O)CCl [mometasone furoate]	≤ 0.3	≤ 0.3	–	–	–	–	–	3	–	–
CN(C)CC(=O)Nc1ccc2[nH]c(=O)c3ccccc3c2c1 [PJ 34 hydrochloride]	9	–	9	9	9	9	3	9	–	9
CCCCc1oc2ccc(NS(C)(=O)=O)cc2c1C(=O)c1ccc(OCCCN(CCCC)CCCC)cc1 [dronedarone]	9	–	–	9	3	9	9	–	9	9
CN1CCc2cccc3c2[C@H]1Cc1ccc(O)c(O)c1-3 [r(-)-apomorphine]	9	9	–	–	–	9	9	≤ 0.3	–	9
COc1cc2ncnc(Nc3cccc(Br)c3)c2cc1OC	1	≤ 0.3	–	9	9	–	9	9	3	–
COc1ccc(-c2cnc(-c3cccc4c3-c3ccccc3C4=O)o2)cc1	≤ 0.3	≤ 0.3	–	–	–	≤ 0.3	≤ 0.3	≤ 0.3	≤ 0.3	≤ 0.3
CCCOc1ccc(CCc2nc3cc(-c4c(C)noc4C)ccc3n2CCN2CCOCC2)cc1	9	–	9	–	–	–	–	–	–	–
CC1(C)O[C@@H]2C[C@H]3[C@@H]4C[C@H](F)C5=CC(=O)C=C[C@]5(C)[C@@]4(F)[C@@H](O)C[C@]3(C)[C@]2(C(=O)CO)O1 [fluocinolone acetonide]	≤ 0.3	≤ 0.3	–	–	–	≤ 0.3	–	–	–	–
OCc1cc(C(O)CNCCCCCCOCCCCc2ccccc2)ccc1O (centres undefined) [salmeterol]	9	–	–	9	9	9	3	1	9	9
